Results reported in PubChem BioAssay (NCI).
This is part of a sample that, as a whole, favours compounds with a hit. Of some 83,000 tested, about 20% had one in any assay.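 Single-concentration screen, 48 h exposure, 96-well plates. Endpoint: percent growth. Below 10 = active.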 Values without a mark were called inactive. Calls of active or inactive are those of the source.

tested on: NCI-H322M lung; experiment: NCI-60 one-dose screen, 48 h (100 = growth as untreated, 0 = no growth, -100 = all killed); settings: 10 µM unless noted
Description: Growth inhibition of the NCI-H322M human Non-Small Cell Lung tumor cell line is measured as a screen for anti-cancer activity. Cells are grown in 96 well plates and exposed to the test compound for 48 hours. Compounds are tested at a single concentration, which is 10^-5 M for most compounds. The reported endpoint is percent growth (GI% or GIPRCNT), where numbers from 0 - 100% represent growth inhibition, and numbers from -100% - 0 represent cell death. For example, a value of 40 represents 60% growth inhibition. A value of 0 means no net growth occurred over the course of the experiment. A value of -40 indicates 40% of cells at the beginning of the experiment died by the end of the experiment. A value of -100 means all cells are dead at the end of the experiment.
NCI-60 Human Tumor Cell Lines Screen was performed using the standard one-dose NCI protocol, which is described in more detail at https://dtp.cancer.gov/discovery_development/nci-60/default.htm.
Compounds with GIPRCNT values below 10 were considered active. Activity score was based on GIPRCNT using the following formula: […]
Score is 0 for GIPRCNT values of 100 or above, 50 for GIPRCNT values of 0, and 100 for GIPRCNT values of -100.

Going from Cc1cc(C)c2c(n1)sc1c(Nc3ccc(OCc4ccccc4)cc3)ncnc12 to CN(C)CCOc1nc2c3cccnc3cc(-c3cccc(Cl)c3)c2c2ncccc12, the growth falls from 92.8% to 44.9%.

Compared with COc1ccc(/C(=C\c2ccc3c(c2)OCO3)C(=O)Nc2nc3ccccc3s2)cc1, COc1ccc(-c2nsc3c2NC(=O)CC3c2ccc3c(c2)OCO3)cc1 (stereo not given) is lower in growth: 94.4% for the first, 43.9% for the second.

Compared with Oc1ccc(Cl)cc1-c1cc(-c2ccccc2Cl)[nH]n1, COc1ccc2[nH]cc(/C=C3\C(=O)Nc4ccccc43)c2c1 is lower in growth: 65.1% for the first, 37.8% for the second.

Compared with COc1cc2nccc(Oc3ccc(NC(=O)C4(C(=O)Nc5c(F)cc(F)cc5F)CC4)cc3)c2cc1Oc1ccc(N)cn1, Cc1ccc(NC(=O)c2nc(S(C)=O)oc2-c2ccc(F)cc2)cc1Nc1nccc(-c2cccnc2)n1 (stereo not given) is higher in growth: 74.8% for the first, 103% for the second.

First: CO[C@@]12[C@@H]3NC3CN1C1=C(C(=O)C(N)=C(C)C1=O)[C@@H]2COC(N)=O (stereo not given in full)
Second: CC(=O)c1c(O)c(C)c(O)c2c1OC1=CC(=O)/C(=C(/C)N)C(=O)C12C (stereo not given)
The growth of the first is lower: 14.4% for the first, 97.3% for the second.

Compared with COC1CC(N)C2OC(c3ccccc3)OCC2O1 (stereo not given), COc1ccc(C(=O)C(CN(C)C)c2ccccc2)cc1 (stereo not given) is lower in growth: 107% for the first, 96% for the second.

Going from COc1ccc(/C=C2\Cc3c(Br)cccc3C2=O)c(OC)c1 to COc1cccc(Cn2c(-c3nonc3NC(C)=O)nc3ccccc32)c1, the growth falls from 94.7% to 33.7%.

Compared with CC(=O)c1cc(C(=O)c2ccc3c(c2)Sc2ccccc2N3)c2c(C)cccn12, O=[N+]([O-])c1cccc(N=C(Nc2cccc([N+](=O)[O-])c2)c2ccccc2)c1 is higher in growth: 37.4% for the first, 81.2% for the second.

First: COc1ccc(/C=C2\N=C(c3cccnc3)N(c3ccccc3)NC2=O)cc1
Second: O=C1/C(=C\c2cccn2Cc2ccc(Cl)cc2)c2ccccc2N1c1c(Cl)cccc1Cl
The growth of the first is higher: 94.3% for the first, 68.6% for the second.

Going from CC(=O)O[C@H]1[C@H](CC#CC#CC[C@@H]2C[C@]3(C)[C@H]4CC=C5[C@H]6[C@@H](C)[C@H](C)CC[C@]6(C(=O)NCCN(CCN)CCN)CC[C@@]5(C)[C@]4(C)CC[C@H]3C(C)(C)[C@H]2OC(C)=O)C[C@]2(C)[C@H]3CC=C4[C@H]5[C@@H](C)[C@H](C)CC[C@]5(C(=O)NCCN(CCN)CCN)CC[C@@]4(C)[C@]3(C)CC[C@H]2C1(C)C to CNCc1cccc2c1OCCOCCOCCC(C)S(=O)(=O)c1ccc(cc1)-c1cnc(N)c(n1)C(=O)N2 (stereo not given), the growth rises from 63.3% to 67%.

Going from CCOC(C)(c1ccc(Cl)cc1)C1CCNCC1 (stereo not given) to Cc1nn(-c2ccc(Cl)cc2)c(=O)n1CCN1CCOCC1, the growth falls from 105% to 92.3%.

Going from COCCOCCOCc1n(Cc2ccc3ccccc3n2)c2ccccc2[n+]1Cc1ccc2ccccc2c1 to CC1CCN(Cc2ccc(NC(=O)c3cc4ccc5cccnc5c4[nH]3)cc2)CC1, the growth rises from 26.8% to 49.2%.

First: Cc1cc(N=Nc2ccc(-c3ccc(N=Nc4ccc(O)c(C(=O)O)c4)cc3)cc2)c(N)c(N=Nc2ccc(C(=O)O)cc2)c1N
Second: Fc1ccc2nc(-c3ccc(-c4noc(-c5ccc(Cl)cc5)n4)cc3)[nH]c2c1
The growth of the first is lower: 99.9% for the first, 107% for the second.

First: O=C1CC2(O)CSc3nc(=O)cc(n32)N1 (stereo not given)
Second: Cc1ccc(NC(=O)c2nc(S(C)(=O)=O)oc2-c2ccc(F)cc2)cc1Nc1ccc2ncn(C)c(=O)c2c1
The growth of the first is lower: 93.2% for the first, 108% for the second.

Going from COc1cc(C2CC(c3ccc(Cl)cc3)=NN2C=O)ccc1OS(=O)(=O)c1ccc(C)cc1 (stereo not given) to c1ccc(C2=Nc3ccccc3SC2)cc1, the growth rises from 97% to 98.2%.

First: CC(CN1CCN(C)CC1)CN1c2ccccc2Sc2ccc(C(F)(F)F)cc21 (stereo not given)
Second: CCCCCCCCCCCC1=NC(C)(C)CN1C(C)(C)CO
The growth of the first is lower: 80% for the first, 92.6% for the second.

CCCCCc1c(C)[nH]c(/C=C2\N=C(c3ccc[nH]3)C=C2CC)c1C was tested, and the growth was -90.2% (active).
For CN1CCN(Cc2ccc(NC(=O)c3cncc(C#Cc4cnc5cccnn45)c3)cc2C(F)(F)F)CC1, the growth was 6.52% (active).
N=C(N)c1ccc(-c2ccc(-c3cc(Cl)cc(Cl)c3)o2)nc1 was tested, and the growth was -30.9% (active).
N#Cc1c(N)n(C2OC(CO)C(O)C2O)c2ncnc(N)c12 (stereo not given) was tested, and the growth was -27.6% (active).
For OC(c1cc2c(Cl)cc(Cl)cc2c2cc(C(F)(F)F)ccc12)C1CCCCN1 (stereo not given), the growth was -69.7% (active).
In the case of COc1cc(C2=NOC(c3cc(OC)c(OC)c(OC)c3)C2)ccc1OCCCCOc1cc2c(cc1OC)C(=O)N1CCC[C@H]1C=N2 (stereo not given in full), the growth is reported as -6.38% (active).
O=c1cc(-c2ccc3c(c2)OCCO3)oc2cc(Cl)ccc12 was tested, and the growth was -6.58% (active).

With C=C1NC(=O)C(C(C)CC)NC(=O)C2CSCC(NC(=O)CCC(=O)O)C(=O)NC(Cc3ccccc3)C(=O)NC(C)C(=O)NC(CC(C)CC)C(=O)NC(C(=O)NC(Cc3ccccc3)C(=O)N3CCCC3C(=O)N2)C(C)OC(=O)C(CO)NC(=O)C(C(O)COC)N(C)C(=O)C(C(C)C)NC(=O)C(CC(C)CC)NC1=O (stereo not given) the growth was 39.8% [6 µM].
